Assay outcomes deposited in PubChem BioAssay by several laboratories.
Compounds with a hit are over-represented: about 3.3% of the library has one in this group of screens.
Efflux pump inh = blocks antifungal efflux pumps in multiplex yeast assay; S. cerevisiae Candida pump triplex, Nile Red efflux; inhibition, % at 10 µM; 330,000 tested, 0.44% active;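 active means plate passing quality check with inhibition over a set limit, or well fluorescence over plate mean plus 4 SD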;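 further: Nile Red retained in pooled yeast measured as flow cytometry median fluorescence; 0% = buffer negative control and 100% = Enniatin B positive control; higher means more Nile Red kept so more efflux inhibition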
PHOSPHO1 block = PHOSPHO1 (human) inhibition; recombinant PHOSPHO1, absorbance phosphatase assay; inhibition, % at 13.3 µM; 290,000 tested, 1.1% active; AID 1565; in the data active means inhibition above about 60%
Target sequence (Q8TCT1 whole entry, looked up): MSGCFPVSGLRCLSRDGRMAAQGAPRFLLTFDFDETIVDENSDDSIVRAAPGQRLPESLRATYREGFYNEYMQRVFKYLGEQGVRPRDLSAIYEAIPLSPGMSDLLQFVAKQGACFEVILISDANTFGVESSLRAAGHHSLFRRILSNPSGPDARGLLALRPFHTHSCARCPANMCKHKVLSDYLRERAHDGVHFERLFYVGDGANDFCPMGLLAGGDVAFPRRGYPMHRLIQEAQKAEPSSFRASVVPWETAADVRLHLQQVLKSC
Calb FLC = affects C. albicans growth with fluconazole; C. albicans CaCi-2 (fluconazole-resistant clinical isolate) + fluconazole, Alamar Blue growth, 48 h; growth inhibition, % (concentration not given with the values); 300,000 tested, 0.57% active;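 active means growth inhibition above about 58% in most replicates, limit read from the data, passing the limit was not always enough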;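 further: all wells also contain fluconazole at 8 µg/ml as a sub-toxic cotreatment; 0% = median of DMSO wells and 100% = median of geldanamycin control wells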
KCC2 mod = KCC2 (human) Cl- transport modulation; KCC2 cells, thallium flux FluoZin-2 fluorescence; B-score of Tl+ flux slope (higher = more flux/activation; lower = inhibition) at 10 µM; 190,000 tested, 2.2% active; AID 1456;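 active means thallium flux slope and its plate-corrected score both differing from the plate sample mean at a set confidence after two filtering rounds, in either direction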;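 further: slope of fluorescence scaled to starting intensity during 10 to 20 s after thallium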
Cardio protect = modulators protecting cardiomyocytes from myocardial damage; 360,000 tested, 0.63% active; AID 588492; protection from H2O2 cell death, % at 20 µM; H9c2 cardiomyocytes, H2O2 injury protection, ATPLite, 2 h;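 active means compounds giving at least 50% protection of heart cells from peroxide-induced death in the single-dose screen, raw or plate-pattern-corrected value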;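 further: 0% = DMSO wells with peroxide and 100% = DMSO wells without peroxide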
An asterisk follows results filed as active; · = no result given.

SMILES | Efflux pump inh | PHOSPHO1 block | Calb FLC | KCC2 mod | Cardio protect
COc1ccc2nc(Nc3ccccc3OC)sc2c1 | 0.0 | -10.4 | -10.6 | 0.293 | -16.6
COc1ccccc1NC(=S)NNC(=O)c1nn(C)c(C)c1Cl | -0.1 | 78.9* | 5.1 | 1.88 | 4.1
O=C(CSCC(=O)Nc1ccccc1)N/N=C/c1c(O)ccc2ccccc12 | 0.1 | 6.6 | 113.3* | -0.0609 | 29.8
COc1ccc(C2C(C(=O)c3cccs3)=C(O)C(=O)N2c2nncs2)cc1 (configuration not stated) | 0.1 | 71.2* | 116.2* | · | -2.1
Nn1c(-c2ccco2)n[nH]c1=S | -0.1 | 85.5* | -1.1 | 0.273 | -4.4
COC(C(=O)Nc1ccccc1C(=O)N1CCOCC1)c1ccccc1 (configuration not stated) | 0.6 | 19.2 | -2.1 | · | 4.4
COC(=O)c1ccc(NC(=O)CSc2ccc(-c3ccccn3)nn2)cc1 | 0.1 | 24.0 | · | · | 0.0
S=C1SCN(Cc2ccccn2)CN1Cc1ccco1 | -0.1 | 94.5* | -14.8 | 0.102 | 2.2
CN(C)CC(C)(C)CNS(=O)(=O)c1ccc(Cl)cc1 | 0.1 | -2.4 | 13.8 | 0.629 | 1.4
COc1ccc(-c2cc(C)no2)cc1S(=O)(=O)N(C)c1cccc(C)c1 | 0.1 | 47.7 | 92.3* | · | -5.8
Cc1[nH]c(-c2ccccn2)nc(=S)c1Cl | -0.1 | -103.5 | -1.0 | 63.1* | 58.6*
Cc1cc(-c2csc(N)n2)c(C)n1Cc1ccco1 | 0.0 | 61.2* | 2.5 | 0.8 | -6.0
CCOC(=O)C(Cc1ccc(NC(=O)/C(=C/c2ccc(OC(C)=O)cc2)NC(C)=O)cc1)N1C(=O)c2ccccc2C1=O (configuration not stated) | 0.1 | 44.8 | 3.4 | · | 59.4*
CCOc1ccc(NS(=O)(=O)c2cc(C(=O)N3CC(C)OC(C)C3)ccc2C)cc1 (configuration not stated) | -0.1 | · | -3.0 | · | -1.9
Cc1ccccc1C(=O)NC(=S)Nc1ccccc1C(=O)O | 0.3 | -4.5 | -13.3 | -0.511 | -3.4
O=C(/C=C\c1cn(-c2ccccc2)nc1-c1ccc2c(c1)OCCO2)N1CCOCC1 | 0.0 | 17.9 | 66.1 | -0.435 | 60.2*
Cc1ccc(S(=O)(=O)N2CCCCC2)cc1NC(=O)CSc1nncn1-c1ccccc1 | 0.0 | 55.7 | -0.4 | -2.27 | 2.5
CCOCCCNC(=O)c1ccc2nc(-c3ccc(OC)c(OC)c3)c(-c3ccc(OC)c(OC)c3)nc2c1 | 0.0 | 19.5 | 12.0 | · | 50.1*
Cc1[nH]c2ccc(-c3nnc(SCC(=O)c4ccccc4F)o3)cc2c1C | 0.1 | 87.9* | 4.9 | -1.4 | 32.3
Cc1ccc(NC(=O)c2oc3ccc(S(=O)(=O)N4CCOCC4)cc3c2C)cc1C | 0.0 | -26.0 | -7.8 | -0.0773 | -10.3
COc1ccc(NC(=O)CSc2nc(C)cs2)c([N+](=O)[O-])c1 | 0.1 | · | · | · | 2.7
O=C(CN1CCC(NC(=O)c2ccccc2)CC1)NCc1ccccc1F | -0.1 | 8.6 | -3.3 | · | 2.8
CNc1ncnc2sc(-c3ccccc3)cc12 | 0.2 | -21.8 | 0.6 | -0.981 | 10.4
O=C(CN1CCc2ccccc21)Nc1ccc2c(c1)OCCCO2 | -0.1 | · | · | · | -8.1
Clc1ccc(-n2nnnc2SCc2c(-c3ccccc3)nc3sccn23)cc1 | -0.2 | 97.5* | 8.5 | 0.933 | -0.6
SMILES | Efflux pump inh | PHOSPHO1 block | Calb FLC | KCC2 mod | Cardio protect
COc1ccc(NC(=O)COc2cccc(-n3cnnn3)c2)cc1Cl | -0.1 | · | -1.8 | · | -0.5
Cc1ccc(NC(=S)NC(=O)c2sc3ccccc3c2Cl)c(C(=O)O)c1 | · | 3.4 | 36.3 | 60.2* | ·
Cc1cc(Cl)ccc1NC(=O)CSc1nnc(-c2ccncc2)n1Cc1ccco1 | 0.3 | 12.7 | 12.0 | · | 0.4
CCc1ccc(C(O)c2ncc(-c3cccc(C)c3)[nH]2)cc1 (configuration not stated) | · | · | · | · | -13.2
CCOc1ccc(OCC(=O)c2c(O)c3ccccc3oc2=O)cc1 | 0.3 | 68.5* | 1.6 | · | 7.7
COc1ccc(OCC(=O)NNC(=S)NC(=O)C2CC2)cc1 | -0.3 | -130.3 | 13.8 | · | 13.2
C=CCn1c(SCC(=O)c2ccc(O)c(O)c2)nnc1-c1cccc(Cl)c1 | 0.4 | · | · | · | 54.6*
O=S(=O)(Nc1nc(-c2ccccc2)cs1)c1cc(Cl)ccc1Cl | -0.1 | 29.1 | 96.0* | · | -5.1
O=C(NC1CCCCCC1)c1ccco1 | 0.1 | 54.1 | 10.5 | · | -4.5
CCOC(=O)C1=NNC2C(=O)N(Cc3ccccc3)C(=O)C12 (configuration not stated) | -0.1 | 46.4 | 6.2 | 0.934 | 15.1
COc1cc(/C=C2/S/C(=N/S(=O)(=O)c3ccccc3)NC2=O)c([N+](=O)[O-])cc1OC | -0.2 | 71.3* | -2.3 | · | 2.0
COc1ccc(S(=O)(=O)N2CCC(C(=O)NC3CCCCC3C)CC2)cc1 (configuration not stated) | -0.2 | 39.1 | -2.4 | · | -1.5
CC(C)c1ccc(C(C)NCCS(=O)(=O)c2ccc(Cl)cc2)cc1 (configuration not stated) | -0.2 | 72.6* | -1.5 | · | -9.5
Cc1c(Br)c(O)c(Br)c2sc(=O)oc12 | 0.2 | -69.3 | · | 0.0422 | 1.7
O=C1CC(SC(=NCc2ccc3c(c2)OCO3)Nc2ccccc2)C(=O)N1c1ccccc1 (configuration not stated) | -0.1 | 11.8 | 0.7 | 0.619 | -12.5
Cc1cccc(N2C(=O)CS/C2=N\NC(=O)c2ccc(Cl)cc2)c1C | 0.1 | -5.8 | 10.7 | 2.96* | 0.1
CC(C)n1ncc2c(C(=O)NCc3cccnc3)cc(C3CC3)nc21 | · | · | · | · | 2.5
COc1ccc(CN2C(=O)C(C)Nc3ncnc(N4CCOCC4)c32)cc1 (configuration not stated) | -0.1 | · | · | · | -0.7
Cn1cc(C(=O)N/N=C/c2c(O)ccc3ccccc23)ccc1=O | 0.0 | 26.7 | 35.8 | -0.413 | 71.2*
COC(=O)N1C(=O)[C@@](c2ccccc2)(C(C)C)N1C(=O)OC | -0.1 | -5.6 | 1.1 | · | 3.4
CCOC(=O)[C@@H]1[C@H]2COc3ccc(Br)cc3[C@H]2N2C(=O)N(c3ccc(C(F)(F)F)cc3)C(=O)[C@]12C | -0.1 | · | · | · | -5.6
CC1(C)CC2CC(C)(CN2C(=O)COC(=O)c2cccnc2Cl)C1 (configuration not stated) | 0.0 | · | · | · | 6.3
CCOc1ccc(Nc2nc(NCC3CCCO3)c3ccccc3n2)cc1 (configuration not stated) | 0.4 | -14.8 | 98.9* | · | -21.3
CC(C)(Oc1ccc(Br)cc1Cl)C(=O)Nc1ccon1 | 3.9 | 36.6 | 6.8 | · | -0.2
Cc1cccc(-n2nnnc2SCC(=O)c2cc(C)n(CC3CCCO3)c2C)c1 (configuration not stated) | 0.3 | 93.2* | 18.2 | -1.18 | -10.9
COc1cccc(NC(=O)C2CC(=O)N=C(N)S2)c1 (configuration not stated) | 0.0 | -1.4 | -1.6 | -0.727 | 1.0
N#Cc1c(C(F)(F)F)cc(-c2ccco2)nc1SCc1ccncc1 | 0.0 | 82.0* | -1.8 | -1.29 | -9.9
